Test results reported in PubChem BioAssay AID1794808 (University of Kansas High Throughput Screening Laboratory, 2022).
About 520 (0.25%) of roughly 210,000 compounds were called active. No stated cut-off is given here; in the data, active means inhibition above about 50%; inactive means the rest. The sample as a whole holds a higher share of actives than the screen did.

These molecules were tested on Plasmodium falciparum apicoplast DNA polymerase (apPOL) (assay: Pf-apPOL inhibitors, biochemical, fluorescence (AID 1794808)). Details: Recombinant Pf-apPOL, molecular beacon fluorescence, 1.5 h; at 10 µM; active compounds read high.

Row | Compound | inhibition
1 | COc1ccc(NS(=O)(=O)c2c(C)cc(C)cc2C)c([N+](=O)[O-])c1 | -4% (inactive)
2 | COc1cc(C(=O)N2CCC(c3noc(-c4cccc(F)c4)n3)CC2)cc(OC)c1OC | 0.1% (inactive)
3 | Cc1cc(C)nc(NC(=O)c2ccc([N+](=O)[O-])cc2Cl)c1 | 5.5% (inactive)
4 | O=C1CN(C(=O)c2c(F)cccc2F)C(c2ccccc2)c2cc(F)ccc2N1 (stereo not given) | -3.5% (inactive)
5 | Cc1ccc(-n2c(O)c(C=Nc3cc(Cl)ccc3O)c(=O)[nH]c2=O)cc1 | -0.1% (inactive)
6 | Cc1nc2c(ccc3nc(NC(=O)NCc4cccs4)sc32)s1 | -4.8% (inactive)
7 | CC(C)N1CCN(C(=O)c2csc(N3CCN(c4ccccc4)CC3)n2)CC1 | -6.1% (inactive)
8 | O=C(NCC1COC2(CCCC2)O1)c1ccccc1[N+](=O)[O-] (stereo not given) | -1.9% (inactive)
9 | COc1ccc(CCNC(=O)CSc2ccc(-n3cccn3)nn2)cc1OC | -3.3% (inactive)
10 | CNC(=O)CSc1nc2ccccc2[nH]1 | -7.9% (inactive)
11 | O=C(C1CCCN(c2nnc3ccc(Cl)cn23)C1)N1CCN(C2CCCCC2)CC1 (stereo not given) | -2.9% (inactive)
12 | Nc1ccc2nc(SCC(=O)NC3CC3)sc2c1 | 6.4% (inactive)
13 | Cc1ccc(-n2cc(C(=O)N3CCCCC3)nn2)cc1C | -2.2% (inactive)
14 | Cc1ccsc1/C=C(\C(=O)NCc1cccnc1)S(=O)(=O)c1ccccc1 | 2.5% (inactive)
15 | CCn1c(-c2cc(NC(=O)c3ccncc3)n[nH]2)cc2ccccc21 | -0.8% (inactive)
16 | Cc1ccc2c(c1)N(Cc1nc(-c3ccc(C)c(C)c3)no1)C(=O)CO2 | -2.1% (inactive)
17 | O=C(C1CC1)N1CCC(COCc2ccccc2)CC1 | -12.6% (inactive)
18 | Cc1nc(-c2ccncc2)nc2c1CC(=O)N2C1CCCC1 | -7.5% (inactive)
19 | O=C(Nc1ccc(Cl)cc1[N+](=O)[O-])c1ccc(Cl)cc1 | -0.2% (inactive)
20 | Cc1cc(NC(=O)N2CC3CCCN3c3ccccc32)ccc1Br (stereo not given) | 0.1% (inactive)
21 | Cc1cc(C)n(-c2ccc(C(=O)NC3CCCC3)cn2)n1 | 2% (inactive)
22 | Cc1nc(C(C)C)nc2c1CCC(=O)N2CCCN1CCOCC1 | 4% (inactive)
23 | COc1ccc2nc(SCC(=O)NCc3cccs3)[nH]c2c1 | -5.8% (inactive)
24 | O=C(NC1CCCC1)c1ccc(-n2nc(N3CCCC3)ccc2=O)cc1 | 4.7% (inactive)
25 | CCC(=O)N1CCC(COc2ccccc2C(=O)N2CCCCC2)CC1 | -0.7% (inactive)
